Records with an inconclusive call do not appear. A call without a number means that no potency is given here. Values without a mark were called inactive. The source made the active and inactive calls. Unless noted, calls follow the shape of the dose curve; as a rule, active = well fitted curve in the direction sought with a large enough effect in the repeat runs; inconclusive = weak or mixed curves; inactive = no such curve, though single readings can be large; an effect the other way counts as inactive or inconclusive.
Assay: qHTS assay to identify small molecule antagonists of the progesterone receptor (PR) signaling pathway - cell viability counter screen (AID 1346798);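 also: HEK293T PR-UAS-bla cells stimulated with the agonist R5020; nearly all actives have a fitted effect of over 50% in size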
Conditions: PR-UAS-bla HEK293T viability, CellTiter-Glo luminescence, 16 h; series mostly up to 92.4 µM; activity change, negative = cytotoxicity: at the top concentration
Summary of the method: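 HEK293T PR-UAS-bla, 2% charcoal-stripped FBS; 4 hr pre-plate; cpd + R5020, 16 h 37C; LiveBLAzer read first; then CellTiter-Glo 30 min RT, luminescence.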
With `CN1Cc2c(N)cccc2C(c2ccccc2)C1` (configuration not stated) the “activity change, negative = cytotoxicity” value was -16.5%. In the case of `COCN(COC)c1nc(N(COC)COC)nc(N(COC)COC)n1`, the Potency is reported as “inactive”. With `CC/C(C)=N/O` the Potency was “inactive”. In the case of `CC(=O)OCCC(C)C`, the Potency is reported as “inactive”. With `C=C1C[C@]23C[C@@]1(O)CC[C@H]2[C@@]12C=C[C@H](O)[C@@](C)(C(=O)O1)[C@H]2[C@@H]3C(=O)O` the Potency was “inactive”. With `COc1ccc2cc3[n+](cc2c1OC)CCc1cc2c(cc1-3)OCO2` the “activity change, negative = cytotoxicity” value was 22.3% [at 42.5 µM]. In the case of `CC(O)CNCC(C)O` (configuration not stated), the Potency is reported as “inactive”. In the case of `CN1CCCC1=O`, the Potency is reported as “inactive”. With `O=C1O[C@H]([C@H](O)CO)C(O)=C1O` the Potency was “inactive”. In the case of `CC/C=C(\C(=O)N[C@@H]1C(=O)N2C(C(=O)OCOC(=O)C(C)(C)C)=C(COC(N)=O)CS[C@H]12)c1csc(N)n1`, the Potency is reported as “inactive”. With `O=[N+]([O-])c1cc(C(F)(F)F)ccc1Cl` the Potency was “inactive”. In the case of `CCCCC(CC)COC(=O)c1ccc(C(=O)OCC(CC)CCCC)cc1` (configuration not stated), the Potency is reported as “inactive”. In the case of `CC1(C)[C@@H](O[C@H]2O[C@H](C(=O)O)[C@@H](O)[C@H](O)[C@H]2O[C@@H]2O[C@H](C(=O)O)[C@@H](O)[C@H](O)[C@H]2O)CC[C@]2(C)[C@H]3C(=O)C=C4[C@@H]5C[C@@](C)(C(=O)O)CC[C@]5(C)CC[C@@]4(C)[C@]3(C)CC[C@@H]12`, the Potency is reported as “inactive”. With `C=C(CC(=O)O)C(=O)O` the Potency was “inactive”. In the case of `NC(N)=S`, the Potency is reported as “inactive”. In the case of `Brc1ccc(Oc2ccc(Br)cc2)cc1`, the Potency is reported as “inactive”. For `OCCOCCOCCOCCOCCO`, the Potency was “inactive”. For `C=CC(C)(C)C`, the Potency was “inactive”. For `CC(=O)Nc1ccc(CC(=O)O)cc1`, the Potency was “inactive”. In the case of `CCCCCCCCCCCCCC(=O)O`, the Potency is reported as “inactive”. With `Clc1cccc(Cl)c1NC1=NCCN1` the “activity change, negative = cytotoxicity” value was 0.0838% [at 42.5 µM]. In the case of `O=Cc1ccc(CO)o1`, the Potency is reported as “inactive”. With `O=c1n(CCCN2CCN(c3cccc(Cl)c3)CC2)nc2ccccn12` the “activity change, negative = cytotoxicity” value was 6.83% [at 42.5 µM]. With `COc1ccccc1[N+](=O)[O-]` the “activity change, negative = cytotoxicity” value was -0.795%. For `CCCCC(=O)O`, the Potency was “inactive”. For `Cc1ncc(CO)c(CO)c1O`, the Potency was “inactive”.

Assay: qHTS assay to identify small molecule agonists of the progesterone receptor (PR) signaling pathway - cell viability counter screen (AID 1346799; calls by dose curve; also: nearly all actives have a fitted effect of over 45% in size; also: potency is read from the fitted curve at half-maximal effect)
Conditions: PR-UAS-bla HEK293T viability, CellTiter-Glo luminescence, 16 h; series mostly up to 92.4 µM; activity change, negative = cytotoxicity: at the top concentration
Summary of the method: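 Luminescence from CellTiter-Glo, added after the beta-lactamase FRET read in the same wells, gave cytotoxicity in PR-UAS-bla HEK293T cells treated with compounds for 16 hr at 37C.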
In the case of `O=C1CCCCCCCCCCC1`, the Potency is reported as “inactive”. In the case of `COCN(COC)c1nc(N(COC)COC)nc(N(COC)COC)n1`, the Potency is reported as “inactive”. In the case of `CC1=CC(=O)CC(C)(C)C1`, the Potency is reported as 19.9 µM (active). For `CCCCCCC(=O)O`, the Potency was “inactive”. With `Cc1ccncc1` the Potency was “inactive”. In the case of `CCOC(=O)CC(=O)OCC`, the Potency is reported as “inactive”. With `COc1cc(NC(=O)CC(C)=O)c(OC)cc1Cl` the Potency was “inactive”. In the case of `NCCNCCNCCN`, the Potency is reported as “inactive”. For `CCCCC(CC)COC(=O)c1ccc(C(=O)OCC(CC)CCCC)cc1` (configuration not stated), the “activity change, negative = cytotoxicity” value was 9.01%. With `NC(N)=S` the Potency was “inactive”. With `Cc1ccc(C)c(S(=O)(=O)O)c1` the Potency was “inactive”. In the case of `CC(=O)Nc1ccc(CC(=O)O)cc1`, the Potency is reported as “inactive”. For `NC1CCCCC1N` (configuration not stated), the Potency was “inactive”. For `Cc1nnc(NS(=O)(=O)c2ccc(N)cc2)s1`, the Potency was “inactive”. In the case of `O=Cc1ccc(CO)o1`, the Potency is reported as “inactive”. In the case of `CC(C)(CO)CO`, the Potency is reported as “inactive”. For `N#CCC(=O)O`, the Potency was “inactive”. In the case of `Cc1ncc(CO)c(CO)c1O`, the Potency is reported as “inactive”.

Assay: qHTS assay to identify small molecule antagonists of the TGF-beta/Smad signaling pathway - cell viability counter screen (AID 1346824); also: nearly all actives have a fitted effect of over 50% in size
Conditions: SBE-bla HEK293T viability, CellTiter-Glo luminescence; series mostly up to 76.8 µM; viability change, negative = cytotoxic: at the top concentration
Summary of the method: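 Cytotoxicity counter-screen run in the same wells as the beta-lactamase Smad reporter read: CellTiter-Glo luminescence after 30 min at room temperature. HEK 293T SBE-bla cells had 5 hr compound exposure at 37 C with TGF-beta1 (0.25 ng/mL stock).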
With `O=C1CCCCCCCCCCC1` the Potency was “inactive”. For `CN1Cc2c(N)cccc2C(c2ccccc2)C1` (configuration not stated), the Potency was “inactive”. In the case of `COCN(COC)c1nc(N(COC)COC)nc(N(COC)COC)n1`, the Potency is reported as “inactive”. In the case of `CC/C(C)=N/O`, the Potency is reported as “inactive”. In the case of `CC(=O)OCCC(C)C`, the Potency is reported as “inactive”. In the case of `C=C1C[C@]23C[C@@]1(O)CC[C@H]2[C@@]12C=C[C@H](O)[C@@](C)(C(=O)O1)[C@H]2[C@@H]3C(=O)O`, the Potency is reported as “inactive”. In the case of `COc1ccc2cc3[n+](cc2c1OC)CCc1cc2c(cc1-3)OCO2`, the Potency is reported as “inactive”. In the case of `CC1=CC(=O)CC(C)(C)C1`, the Potency is reported as “inactive”. For `CC(O)CNCC(C)O` (configuration not stated), the Potency was “inactive”. With `CCCCCCC(=O)O` the Potency was “inactive”. With `Cc1ccncc1` the Potency was “inactive”. With `CN1CCCC1=O` the Potency was “inactive”. For `O=C1O[C@H]([C@H](O)CO)C(O)=C1O`, the Potency was “inactive”. With `CC/C=C(\C(=O)N[C@@H]1C(=O)N2C(C(=O)OCOC(=O)C(C)(C)C)=C(COC(N)=O)CS[C@H]12)c1csc(N)n1` the Potency was “inactive”. With `CCOC(=O)CC(=O)OCC` the Potency was “inactive”. With `COc1cc(NC(=O)CC(C)=O)c(OC)cc1Cl` the Potency was “inactive”. For `O=[N+]([O-])c1cc(C(F)(F)F)ccc1Cl`, the Potency was “inactive”. In the case of `NCCNCCNCCN`, the Potency is reported as “inactive”. For `CCCCC(CC)COC(=O)c1ccc(C(=O)OCC(CC)CCCC)cc1` (configuration not stated), the Potency was “inactive”. In the case of `CC1(C)[C@@H](O[C@H]2O[C@H](C(=O)O)[C@@H](O)[C@H](O)[C@H]2O[C@@H]2O[C@H](C(=O)O)[C@@H](O)[C@H](O)[C@H]2O)CC[C@]2(C)[C@H]3C(=O)C=C4[C@@H]5C[C@@](C)(C(=O)O)CC[C@]5(C)CC[C@@]4(C)[C@]3(C)CC[C@@H]12`, the Potency is reported as “inactive”. For `C=C(CC(=O)O)C(=O)O`, the Potency was “inactive”. For `NC(N)=S`, the Potency was “inactive”. In the case of `Brc1ccc(Oc2ccc(Br)cc2)cc1`, the Potency is reported as “inactive”. With `OCCOCCOCCOCCOCCO` the Potency was “inactive”. For `C=CC(C)(C)C`, the Potency was “inactive”. In the case of `Cc1ccc(C)c(S(=O)(=O)O)c1`, the Potency is reported as “inactive”. For `CC(=O)Nc1ccc(CC(=O)O)cc1`, the Potency was “inactive”. In the case of `NC1CCCCC1N` (configuration not stated), the Potency is reported as “inactive”. In the case of `Cc1nnc(NS(=O)(=O)c2ccc(N)cc2)s1`, the Potency is reported as “inactive”. With `CCCCCCCCCCCCCC(=O)O` the Potency was “inactive”. For `Clc1cccc(Cl)c1NC1=NCCN1`, the “viability change, negative = cytotoxic” value was 0.691% [at 35.3 µM]. With `O=Cc1ccc(CO)o1` the Potency was “inactive”. In the case of `CC(C)(CO)CO`, the Potency is reported as “inactive”. With `O=c1n(CCCN2CCN(c3cccc(Cl)c3)CC2)nc2ccccn12` the Potency was “inactive”. With `COc1ccccc1[N+](=O)[O-]` the Potency was “inactive”. With `CCCCC(=O)O` the Potency was “inactive”. For `N#CCC(=O)O`, the Potency was “inactive”. With `Cc1ncc(CO)c(CO)c1O` the Potency was “inactive”.

Reference: PubChem BioAssay (Tox21)
